Source: PubChem
Shown are actives, neighbours in structure and some others; about 3.5% of the full set was active somewhere.
FBW7 act: human FBW7 E3 ligase activation, primary screen; Q969H0; AlphaScreen FBW7–phospho-cyclin E peptide binding, activator screen; normalized activity (activation), % at 26.1 µM; actives 0.13% (n = 650,000); in the data active = normalized activity above about 1.9%;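 note: purified mutant Fbw7 with reduced substrate affinity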
Target sequence (Q969H0 whole entry, looked up): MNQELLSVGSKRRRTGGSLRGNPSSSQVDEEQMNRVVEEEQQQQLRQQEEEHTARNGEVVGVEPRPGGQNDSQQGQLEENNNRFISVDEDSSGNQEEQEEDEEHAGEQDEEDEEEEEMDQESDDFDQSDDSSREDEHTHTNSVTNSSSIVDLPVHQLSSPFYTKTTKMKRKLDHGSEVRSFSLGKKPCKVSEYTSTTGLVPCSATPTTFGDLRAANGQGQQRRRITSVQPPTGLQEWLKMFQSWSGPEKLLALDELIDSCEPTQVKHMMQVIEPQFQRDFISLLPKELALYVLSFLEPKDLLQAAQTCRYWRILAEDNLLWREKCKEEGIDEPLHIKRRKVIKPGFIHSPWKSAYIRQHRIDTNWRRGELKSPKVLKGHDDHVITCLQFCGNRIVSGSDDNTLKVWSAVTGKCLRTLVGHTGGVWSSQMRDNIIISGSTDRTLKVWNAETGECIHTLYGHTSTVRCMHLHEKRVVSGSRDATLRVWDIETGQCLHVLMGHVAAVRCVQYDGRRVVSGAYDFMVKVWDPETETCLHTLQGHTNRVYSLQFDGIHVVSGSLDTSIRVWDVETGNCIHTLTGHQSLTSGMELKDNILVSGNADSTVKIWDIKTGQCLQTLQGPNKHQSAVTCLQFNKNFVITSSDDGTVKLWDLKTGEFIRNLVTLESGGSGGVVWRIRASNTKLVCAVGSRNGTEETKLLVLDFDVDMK
GPR151 activ: human GPR151 activation | actives 1% (n = 650,000) | activation, % at 11.2 µM | Q8TDV0 | PathHunter beta-arrestin GPR151 cells, luminescence; in the data active = activation above about 4.9%;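 note: 0% = median of compound wells and 100% = cells with positive control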
MITF inh: blocks human microphthalmia-associated transcription factor; AlphaScreen MITF homodimerization, bead proximity signal; inhibition, % at 2.6 µM; actives 0.91% (n = 650,000); AID 1259374; in the data active = inhibition above about 50%;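 note: 0% = vehicle wells with protein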
TEAD-YAP block: TEAD-YAP interaction inhibition; actives 1.4% (n = 640,000); HEK-TIYL cells, TEAD-Gal4/YAP UAS-luciferase luminescence; inhibition, % at 9.12 µM; in the data active = inhibition above about 32%;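 note: 0% = median of test compound wells and 100% = reference inhibitor wells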
* hit, by the source's call; ! = repeats disagree.

SMILES	FBW7 act	GPR151 activ	MITF inh	TEAD-YAP block
CCCOC(=O)CSC1=C(C#N)C(c2cccc(Cl)c2)CC(=O)N1 (stereo unspecified)	0.2	0.4	1.6	62.4*
O=C(CN1CCOCC1)N/N=C/c1c(O)ccc2ccccc12	-2.0	0.1	18.0	36.4*
O=C(CSc1nc2ccccc2c(=O)n1NC(=O)c1ccccc1)c1ccc(Br)cc1	0.2	-1.4	10.0	-2.8
COc1ccc(C(=O)OCC(=O)NC(C)C23CC4CC(CC(C4)C2)C3)cc1[N+](=O)[O-] (stereo unspecified)	0.2	2.8	-0.6	-11.7
CC(C)NC1CCCc2c1[nH]c1ccc([N+](=O)[O-])cc21 (stereo unspecified)	0.0	0.6	30.4	49.3*
CCOc1cccc(C2NC(C)(C(=O)O)C3C(=O)N(c4ccccc4OC)C(=O)C23)c1O (stereo unspecified)	-0.2	1.1	-6.8	-6.7
O=C(CN1CCN(c2ccc3c(c2)OCO3)CC1)Nc1ccc(Cl)cc1	-0.1	-0.5	6.0	3.7
Cc1ccccc1C(=O)OCC(=O)c1cc(C)n(Cc2ccco2)c1C	0.0	-1.3	13.7	69.2*
COc1cccc(CN2CCc3nc(-c4ccccn4)nc(N4CCCC4)c3C2)c1	-0.8	0.2	12.2	40.6*
CCc1ccc(C2C3=C(Nc4c2c(=O)[nH]c(=O)n4CCOC)c2ccccc2C3=O)cc1 (stereo unspecified)	0.4	-0.6	-3.6	43.5*
CCCOCCOC(=O)C1=C(C)NC2=C(C(=O)CCC2)C1c1ccc(F)c(F)c1 (stereo unspecified)	0.7	0.1	-3.1	17.5
Cc1sc(NC(=O)c2ccc3c(c2)OCO3)c(C(N)=O)c1-c1ccccc1	0.2	0.0	-2.4	89.5*
CCOC(=O)c1c(C)[nH]c(C(=O)COC(=O)CCC(=O)c2ccc(C)cc2)c1C	0.6	-0.8	18.4	3.5
O=C1CC(O)(C(F)(F)F)Oc2ccccc21 (stereo unspecified)	-0.1	-0.2	-10.0	2.6
COc1ccc(C2C(C#N)=C(N)Oc3cc(C)oc(=O)c32)cc1Cn1cc([N+](=O)[O-])cn1 (stereo unspecified)	0.1	-0.3	9.2	5.9
N#CC1=C(N)Oc2cc3ccccc3cc2C1c1cccs1 (stereo unspecified)	0.2	-1.2	29.8	44.0*
O=C(N/N=C/c1ccccc1O)c1n[nH]c2c1CCCC2	-2.0	-2.6	4.0	32.9*
COc1cc(NC(=O)c2cccc(-c3ccc(N4CCOCC4)nc3)n2)cc(OC)c1OC	0.1	2.1	18.1	34.2*
CN1CCN(CC(O)Cn2cc(/C=C/C(=O)c3cccs3)c3ccccc32)CC1 (stereo unspecified)	0.2	-2.8	5.0	12.3
COc1cccc(C(=O)/C=C\Nc2ccc3c(c2)OCO3)c1	-0.3	-0.6	1.3	85.4*
CN(C)c1ccc(C2N(C)c3ccccc3N2C)cc1	0.1	0.3	7.6	47.3*
Cn1c(N)c(C(=O)COC(=O)c2c3ccccc3cc3ccccc23)c(=O)n(C)c1=O	0.0	0.1	-4.1	-4.7
O=C1CCC(c2ccccc2)=NN1c1ccccn1	-0.2	1.0	9.8	-11.0
CCCNc1nc(-c2cccc(N)c2)nc2c1ncn2-c1ccsc1	0.1	-0.5	19.4	53.4*
Cc1ccc(C)n1-c1ccc(C(=O)O)cc1O	-0.7	-0.9	61.6*	-9.5
SMILES	FBW7 act	GPR151 activ	MITF inh	TEAD-YAP block
Cc1ccc(C)c(-n2c3nc(=O)[nH]c(=O)c-3cc3cc([N+](=O)[O-])ccc32)c1	0.2	-0.5	9.4	56.9*
O=C(Nc1ccc(Cc2ccncc2)cc1)c1ccc(Oc2ccc(C(=O)Nc3ccc(Cc4ccncc4)cc3)cc2)cc1	0.1	0.0	5.5	61.5*
CCc1ccc(OCC(O)Cn2c(C3CC(=O)N(c4ccccc4F)C3)nc3ccccc32)cc1 (stereo unspecified)	0.1	3.4	-14.7	10.5
Cc1ccc(-c2c[n+]3c(n2-c2ccccc2)SCC3)cc1	-0.1	1.3	-12.2	55.7*
Cc1ccc(C(=O)Nc2ccc(Br)cn2)cc1[N+](=O)[O-]	0.0	0.4	-6.9	-61.4
O=C(Nc1ccc(Cl)c(Cl)c1)c1cc2nc(-c3ccccc3)cc(C(F)(F)F)n2n1	-0.2	0.5	5.5	-4.2
CC1(C)CC(=O)c2c(nn(-c3ccccc3)c2-c2cccnc2)C1	-0.1	-0.1	5.8	-0.2
Cc1ccc(C)n1-c1cc(C(=O)O)ccc1Cl	-0.6	-1.0	76.4*	5.6
Cc1sc(NC(=S)NC(=O)CCc2ccccc2)c(C(N)=O)c1C	0.0	-0.2	-4.5	50.1*
CCOC(=O)c1ccc(NC(=S)NCc2ccc(C(=O)O)cc2)cc1	-0.3	-0.9	2.5	6.2
COCCCNC(=O)CCc1nc2cccnc2n1-c1ccccc1	-0.1	1.0	-9.7	-3.1
CCn1c(=N)c(C(=O)NC2CCCC2)cc2c(=O)n3cccc(C)c3nc21	-0.5	0.6	-0.3	14.2
Cc1sc2ncn(CC(=O)NCCCC(=O)N3CCOCC3)c(=O)c2c1C	-0.1	0.4	-12.0	-5.3
